Source: PubChem
Rce1 inh: yeast Ras-converting enzyme inhibition; AID 2563; yeast membranes, quenched prenylated peptide cleavage fluorescence; calls only; hit rate 0.27% among 290,000;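 active = fall in fluorescence gain of 50% or more versus controls, with final raw signal at or below 3038400; inconclusive = same 50% fall but final raw signal above 3038400; inactive = fall in fluorescence gain under 50%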
Target sequence (Q03530 whole entry, looked up): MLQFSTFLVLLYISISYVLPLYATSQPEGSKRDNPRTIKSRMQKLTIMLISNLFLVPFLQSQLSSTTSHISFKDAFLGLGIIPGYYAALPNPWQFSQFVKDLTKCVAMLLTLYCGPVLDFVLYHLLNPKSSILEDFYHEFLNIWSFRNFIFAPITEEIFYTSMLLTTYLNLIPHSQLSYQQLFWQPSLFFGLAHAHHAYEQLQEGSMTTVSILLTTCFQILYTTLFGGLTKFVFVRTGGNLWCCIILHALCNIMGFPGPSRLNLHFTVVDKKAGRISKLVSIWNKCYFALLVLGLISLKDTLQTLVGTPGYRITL
ALR H2O2 inh: human ALR oxidase inhibition via reduced H2O2. P55789. purified ALR, DTT oxidation, H2O2 HRP-luminol luminescence. inhibition, % (no concentration beside the values). hit rate 3.8% among 290,000;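 active = mean replicate inhibition above about 79%, with every replicate also reaching it, limit read from the data; inconclusive = only one of the two criteria met; inactive = mean below limit and not every replicate reaching it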
HDAC3 inhib: blocks human histone deacetylase 3. recombinant HDAC3, fluorogenic peptide/trypsin coupled, fluorescence. inhibition, % at 8.3 µM. hit rate 0.15% among 320,000. AID 2718; in the data active = inhibition above about 26%, passing the limit was not always enough; inconclusive = no clear call, values can overlap the other calls
GRK2 aptamer HTS: human GRK2 inhibition via aptamer displacement. P25098. inhibition of aptamer binding, % at 10 µM. hit rate 0.59% among 330,000. bead flow cytometry, FAM-aptamer displacement from GRK2;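 active = inhibition of aptamer binding above 40%, roughly 3 SD of noise, on plates passing a quality check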;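 note: median bead fluorescence of bound FAM aptamer so fluorescent compounds give negative values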
Rtt109 HAT inh: C. albicans Rtt109 histone acetyltransferase inhibition | purified Rtt109/Vps75, ThioGlo CoA-SH fluorescence, 4 h | Q5AAJ8 | inhibition, % at 34.9 µM | hit rate 0.16% among 330,000 | AID 540336;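 active = inhibition of at least 50% in every replicate; inconclusive = best replicate reaches 50% inhibition but some replicates fall short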
Target sequence (Q5AAJ8 whole entry, looked up): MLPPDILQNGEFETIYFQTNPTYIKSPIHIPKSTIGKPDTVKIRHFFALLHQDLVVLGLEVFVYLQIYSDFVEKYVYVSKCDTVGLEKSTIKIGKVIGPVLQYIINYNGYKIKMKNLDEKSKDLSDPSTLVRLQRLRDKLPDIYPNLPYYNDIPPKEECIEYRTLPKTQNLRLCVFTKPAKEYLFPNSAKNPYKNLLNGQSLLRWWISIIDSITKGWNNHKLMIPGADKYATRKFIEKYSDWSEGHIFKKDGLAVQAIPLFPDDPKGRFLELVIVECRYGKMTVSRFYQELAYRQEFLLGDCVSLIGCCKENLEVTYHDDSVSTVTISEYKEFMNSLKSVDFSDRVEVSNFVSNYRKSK
Efflux pump inh: blocks antifungal efflux pumps in multiplex yeast assay | S. cerevisiae Candida pump triplex, Nile Red efflux | inhibition, % at 10 µM | hit rate 0.44% among 330,000 | AID 485275;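 active = plate passing quality check with inhibition over a set limit, or well fluorescence over plate mean plus 4 SD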;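 note: Nile Red retained in pooled yeast measured as flow cytometry median fluorescence; higher means more Nile Red kept so more efflux inhibition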
Numbers stand for hits; - = inactive; ? = inconclusive; . = no result shown; + = active, no number. A selection: hits, their analogues and other compounds. The true share with any hit is near 4.5%.

SMILES | Rce1 inh | ALR H2O2 inh | HDAC3 inhib | GRK2 aptamer HTS | Rtt109 HAT inh | Efflux pump inh
Cc1ccc(S(=O)(=O)Nc2ccc(O)c3ccccc23)c(C)c1 | - | 95 | - | - | - | -
Cc1cc(N2CCCC2)ccc1NC(=O)CN1C(=O)NC(C)(c2ccccc2)C1=O (stereo not drawn) | - | 99 | - | - | - | -
Cc1ccc(C(=O)C[n+]2cc(-c3ccc(C)cc3)n3c2CCCCC3)cc1 | - | - | - | - | ? | -
Cc1cc(C(=O)N/N=C/c2c(C)[nH]c3ccccc23)n[nH]1 | - | . | - | - | - | -
Cc1ccc(/C=C/C(=O)Nc2nnc(SCc3ccc(C#N)cc3)s2)o1 | - | - | - | 100 | - | -
O=C1CC(N2CCc3ccccc32)C(=O)N1c1ccccc1 (stereo not drawn) | - | 98.7 | - | - | - | -
O=C(CN(C1CCCCC1)C1CCCCC1)N1CCc2ccccc2C1 | + | - | - | - | - | -
Cc1cc(NC(=O)Nc2ccc(OCc3ccccc3)cc2)n(C)n1 | - | - | - | - | - | -
NC(=O)NC(=O)COC(=O)CCSc1ccccc1 | - | - | - | - | - | -
CCC1(c2ccccc2)NC(=O)N(CC(=O)NCc2ccc(C)cc2)C1=O (stereo not drawn) | - | - | - | - | - | -
COc1ccc(-c2ccc(SCC(=O)Nc3cccc(C(C)=O)c3)nn2)cc1OC | - | 85 | - | - | - | -
CC(=O)c1cccc(NC(=O)NC(C)c2ccc3c(c2)OCO3)c1 (stereo not drawn) | - | - | - | - | - | -
CC(C)(C)c1[nH]c2ccccc2c1/C=N/O | . | 99 | - | - | - | -
COc1cc(CNc2ccc3c(c2)CCC3)cc(OC)c1O | - | 99 | - | - | - | -
C[C@@H]1NC(=O)c2cc([N+](=O)[O-])cc(I)c2OCC[C@@H](C(N)=O)NC(=O)[C@H](CCCCN)NC1=O | - | - | - | - | - | -
CCN(CC)c1ccc(CN(C(=O)c2cccs2)C2CCS(=O)(=O)C2)cc1 (stereo not drawn) | - | 99 | - | - | - | -
Cc1cc(C)nc(SCc2ccc(C(=O)N/N=C/c3ccccc3C(=O)O)cc2)n1 | - | 91 | - | - | - | -
CC(=O)NC(Cc1ccccc1C)C(=O)NC1CCN(C(=O)c2cccc(C)c2)CC1 (stereo not drawn) | - | - | - | - | - | -
COCCCNC(=S)NNC(=S)Nc1cccc(Cl)c1 | - | 78 | - | - | - | -
CC(=O)c1ccc(N2CC(C)(C)C2=O)cc1 | - | - | - | - | - | -
O=C(NCc1ccccn1)c1cc(Cl)ccc1OCc1ccccc1 | - | - | - | - | - | -
COc1ccc2nc(C)cc(N/N=C/c3cccc(OC)c3O)c2c1 | - | 87.4 | - | - | - | -
O=C(CC1C(=O)NCCN1Cc1ccc(F)cc1)NCCN1CCCc2ccccc21 (stereo not drawn) | - | 99 | - | - | . | -
O=C(O[C@@H]1OC2COC(=O)c3cc(O)c(O)c(O)c3-c3c(cc(O)c(O)c3O)C(=O)O[C@@H]([C@H]1O)[C@@H]2O)c1cc(O)c(O)c(O)c1 | - | 99.4 | - | - | - | -
CCOc1ccc(-c2cn[nH]c2N)cc1 | - | - | - | - | - | -
SMILES | Rce1 inh | ALR H2O2 inh | HDAC3 inhib | GRK2 aptamer HTS | Rtt109 HAT inh | Efflux pump inh
CC(=O)Nc1ccccc1NC(=O)c1ccccc1 | - | - | - | - | - | -
Cc1cc(Br)ccc1NC(=O)CN(C)C(=O)COc1cccc2c1OC(C)(C)C2 | - | - | - | - | - | -
COc1ccc(C(=O)C2CCCN(C(=O)c3cccc(N(C)C)c3)C2)cc1OC (stereo not drawn) | - | - | - | - | - | -
COc1ccc(C)cc1S(=O)(=O)N1CCCC(C(=O)N2CCN(c3ccccc3F)CC2)C1 (stereo not drawn) | - | - | - | - | - | -
N=c1oc2ccc3ccccc3c2cc1C(N)=S | - | - | - | - | - | -
Cc1[nH]c2ccccc2c1N=Nc1cccc(C(=O)O)c1 | - | 98.1 | - | - | ? | -
NC(=O)C1CCN(CC(=O)Nc2ccccc2Sc2ccc(Cl)cc2)CC1 | - | 86.6 | - | - | - | -
O=C1CCCC(O)=C1C=Nc1ccc(O)cc1 | - | 99 | - | - | ? | -
CN1C(=O)/C(=C2/C=Cc3ccccc3N2CCCS(=O)(=O)O)SC1=S | - | 84 | - | - | - | -
COc1ccc(-c2nc(CS(=O)(=O)CC(=O)NCCCN3CCN(C)CC3)c(C)o2)cc1 | - | 98.9 | - | - | - | -
COC(=O)C1C(c2ccc(OC)cc2)C(C(=O)OC)S(=O)(=O)C(CCN2CCCCC2)S1(=O)=O (stereo not drawn) | - | - | - | - | - | -
CN(C)c1ccc(C(=O)N2CCCC(N3CCN(Cc4ccc5c(c4)OCO5)CC3)C2)cc1 (stereo not drawn) | - | 97.5 | - | - | - | -
CN1CCCN(S(=O)(=O)c2cccc(Cl)c2Cl)CC1 | - | - | - | - | - | -
CCc1ccc(CN(C(=O)c2ccco2)C2CCS(=O)(=O)C2)cc1 (stereo not drawn) | - | - | - | - | - | -
Cc1cccc(C)c1OCC(=O)NCC1COc2ccccc2O1 (stereo not drawn) | . | - | - | - | - | -
Cc1ccc(CNc2ncc(-c3ccccc3)n2C)o1 | - | 98 | - | - | - | -
O=C(CCS(=O)(=O)c1ccc(F)cc1)N1CCOCC1 | - | - | - | - | - | -
COc1ccc(-n2nc3c(c2NC(=O)C(C)Oc2ccccc2)CS(=O)C3)cc1 (stereo not drawn) | - | - | - | - | - | -
CCn1nc(C)c(CN2CCCC(CO)(Cc3cccc(Cl)c3)C2)c1C (stereo not drawn) | - | - | - | - | - | -
CSCc1ccc(C(=O)NC(C)c2cnn(-c3ccccn3)c2C)o1 (stereo not drawn) | - | 90 | - | - | - | -
NS(=O)(=O)c1ccc(Nc2nc(-c3ccc(F)cc3)cs2)cc1 | - | - | - | - | - | -
CC(C)(C)OC(=O)CN1C(=O)S/C(=C\c2ccc(-c3cccc(C(=O)O)c3)o2)C1=O | - | 96.6 | - | - | . | -
Cc1cccc(C(=O)OCC(=O)N2CC(=O)Nc3ccccc32)c1C | . | - | - | - | - | -
Nc1nc(Sc2ccc(C(F)(F)F)cc2[N+](=O)[O-])n[nH]1 | - | - | - | - | - | -
Oc1cc2ccccc2cc1-c1n[nH]c(=S)o1 | . | 96.9 | - | - | - | -
SMILES | Rce1 inh | ALR H2O2 inh | HDAC3 inhib | GRK2 aptamer HTS | Rtt109 HAT inh | Efflux pump inh
CC(=O)N1CC[n+]2c(-c3ccc(Cl)cc3Cl)csc21 | - | - | - | 52 | ? | -
CCCCNC(=O)c1cc2c(=O)n3cccc(C)c3nc2n(Cc2ccccc2)c1=N | + | - | - | - | . | -
CC(=O)Nc1ccc(N=Nc2ccc(O)cc2)cc1 | - | 99 | - | - | - | -
O=C(COC(=O)CC(c1ccccc1)c1ccccc1)NCc1ccccc1 | . | - | - | - | . | -
COc1cccc(N2CCN(c3ccc4nnc(CCC(=O)Nc5ncccc5C)n4n3)CC2)c1 | - | 99.2 | - | - | - | -
COc1cccc(CN2CCN(CCCc3ccccc3)C(CCO)C2)c1O (stereo not drawn) | - | - | - | - | - | -
CCN(CC)c1ccc(NC(=O)c2cnn(CC)c2)cc1 | - | 99.5 | - | - | - | -
Cc1cc(C(=O)Nc2ccc(S(=O)(=O)Nc3onc(C)c3C)cc2)cs1 | - | 96.9 | - | - | - | -
COC(=O)C(/C=N/OCc1ccc([N+](=O)[O-])cc1)NC(=O)c1ccccc1 (stereo not drawn) | - | - | 44 | - | - | -
Cc1cc(NC(=O)CSc2nc(CCC3CCCC3)nc3ccccc23)no1 | - | 97.5 | - | - | - | -
